# Tgondii IFNg: T. gondii growth inhibition with IFN-gamma, primary screen, cell-based. Toxoplasma gondii growth in IFN-gamma-treated host cells; stronger effect = lower value. actives 3.8% (n = 69,000). activity change, negative = inhibition, % (no concentration beside the values); in the data active = activity change below about -70%, passing the limit was not always enough;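 note: host cells are HeLa cells infected with Toxoplasma gondii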
# The depositor's hits bear a star; i = inactive. Only a selection was taken, and hits are over-represented in it overall.
SMILES,Tgondii IFNg
Cc1ccc(-c2nc(CN3CCN(C(=O)Nc4ccccc4Cl)CC3)c(C)o2)cc1,1.7
COC(=O)C1=C(C)NC(C)=C(C(=O)O[C@H]2CCN(Cc3ccccc3)C2)[C@H]1c1cccc([N+](=O)[O-])c1,-2.1
CC(CN1CCCC1)C(=O)N1Cc2cnc(-c3ccccc3)nc2C1 (stereo not drawn),-17.6
CCn1cc(C(CNC(=O)Nc2ccc(OC)cc2OC)c2cccnc2)c2ccccc21 (stereo not drawn),i
CC(C)C(=O)N1C[C@H](c2ccc(F)cc2)[C@H]2CN(Cc3ccsc3)CC[C@H]21,-35.6
C=CC[C@@H]1CC=C[C@@H](CC=C)N1C(=O)c1cc2n(n1)CCCN(C(C)=O)C2,-0.7
COc1cccc(C(=O)N2CCC3(CC2)Nc2ccccc2-n2cccc23)c1,45.8
CCCC(=O)N1CCC2(CC1)CN(Cc1ccccc1)C2=O,0.5
Clc1cc(Cl)cc(N=c2ssnc2-c2ccccc2Cl)c1,-90.2*
Cc1cc(C(=O)N2CCC(c3nn(C)c(=O)n3-c3ccccc3)CC2)no1,90.4
CO[C@@H]1CN(C)C(=O)c2ccc(NC(=O)c3ccc4c(c3)OCO4)cc2OC[C@@H](C)N(Cc2ccc3c(c2)OCO3)C[C@H]1C,-80.1*
Cc1cc2cc(NC(=O)CNC(=O)c3nc4ncccn4n3)cc(Cl)c2o1,5.2
CCc1nc(CN(C)C(=O)c2cc(-c3ccccc3)no2)no1,5.9
O=C(c1ccc[nH]1)N1Cc2nccn2CC(CN2CCCC2)C1 (stereo not drawn),-5.5
CCOc1ncccc1-c1ccc(C)nc1N,-90.0*
Cc1cc(C)n(CCCC(=O)N2CCCC3(CC2)CN(C)C(=O)O3)n1 (stereo not drawn),-51.7
O=C(NCc1nc(-c2ccncc2)n[nH]1)Nc1ccccc1C(F)(F)F,-20.3
CO[C@@H]1CN(C)C(=O)c2cc(NC(=O)c3ccc(Oc4ccccc4)cc3)ccc2OC[C@@H](C)NC[C@@H]1C,-115.4*
CC12CCC3c4ccc(O)cc4CCC3C1CCC2=O (stereo not drawn),-63.2
Cn1cnc2cc(C(=O)NCc3cccnc3Oc3ccccc3F)cnc21,-7.6
COc1ccc(OC)c(NC(=O)N2CCC3(CC2)Nc2cc(C)ccc2-n2cccc23)c1,224.7
CCOC(=O)c1ccc(NC(=O)NCC(c2cccnc2)c2cn(C)c3ccccc23)cc1 (stereo not drawn),i
CCN1c2cc(C)ccc2-n2cccc2C12CCN(S(=O)(=O)c1ccc(OC)c(OC)c1)CC2,-32.1
CCOC(=O)c1c(NC(=O)c2c(C)nn(-c3ccccc3)c2Cl)sc(C)c1C,-48.4
COc1cc2c(c(OC)c1OC)C(=O)CC2,73.5
SMILES,Tgondii IFNg
CCc1nnc(NC(=S)NC(=O)c2ccc(-c3ccccc3)cc2)s1,245.1
COc1cc(CCc2cc(NC(=O)c3ccc(N4C[C@@H](C)N[C@@H](C)C4)cc3)n[nH]2)cc(OC)c1,-74.5*
Cc1ccc(-c2nnc(-c3nc(NC(C)c4ccccc4)c4ccccc4n3)o2)cc1 (stereo not drawn),-63.4
CNC(=O)COc1ccc(-c2ccccc2Cl)cc1,181.0
OC[C@H]1O[C@@H](n2cnc3c(NC4CCCC4)ncnc32)[C@H](O)[C@@H]1O,-2.0
N[C@@H]1CCCCN(c2c(F)cc3c(=O)c(C(=O)O)cn(C4CC4)c3c2Cl)C1,-9.5
CCCCc1c(C)[nH]c2ccccc2c1=O,-99.1*
COc1ccc(S(=O)(=O)Nc2ccc3c(c2)C(=O)N([C@H](C)CO)C[C@H](C)[C@H](CN(C)Cc2ccc(C(F)(F)F)cc2)OCCCC[C@@H](C)O3)cc1,21.1
CCCc1cc2c(cc1NC(=O)CCc1nc(-c3cccnc3)no1)OCO2,40.8
COc1ccc(-c2ccc(N)nc2)c(C)c1,5.5
CC(=O)O.CC(=O)O.[Cl][Pt+2][Cl].[NH-]C1CCCCC1.[NH2-],-66.3
CC(C)c1cc(C(=O)NCc2nc(-c3ccccc3)no2)n(C)n1,-100.0*
O=C(C1CC(=O)N(c2ccc(F)cc2)C1)N1CCC(n2c(=O)oc3ccccc32)CC1 (stereo not drawn),-2.3
CN(C)CCNC(=O)c1cc(-c2ccn(-c3ccccc3)n2)n2ccccc12,-106.0*
COCC(=O)NCC1Cn2nnc(-c3ccnn3C)c2CO1 (stereo not drawn),0.8
C[C@@H]1CCCCO[C@H](CN(C)C(=O)c2ccncc2)[C@@H](C)CN([C@H](C)CO)C(=O)c2cc(NS(=O)(=O)c3cccs3)ccc2O1,76.1
CCN(CC)c1ncnc2c1cnn2CC(=O)NCc1ccc(F)cc1F,-104.2*
O=C(CN1C(=O)CCc2cc(Br)ccc21)NC1CCCc2ccccc21 (stereo not drawn),-94.1*
COc1cccc(S(=O)(=O)N(C)C[C@@H]2OCc3ccccc3-c3c(n(C)c4ccccc34)C(=O)N([C@@H](C)CO)C[C@@H]2C)c1,-43.4
Cc1cncc(C(=O)N2CC[C@@H]3O[C@@H](c4nc(C)no4)C[C@H]3C2)c1,-4.0
CCOC(=O)c1ccc(NC(=O)CN2C(=O)CCc3cc(S(=O)(=O)N4CCCCC4)ccc32)cc1,-26.4
COc1cccc(CNC(=O)Cn2ncc3c(N4CCOCC4)ncnc32)c1,64.1
CN(CCc1ccccc1)C1CCCN(C(=O)c2ncccc2O)C1 (stereo not drawn),10.3
CCc1ccc(Nc2nc(C(=O)NC)nc3ccccc23)cc1,-5.7
Cc1ccc(S(=O)(=O)Nc2ccc3c(c2)C(=O)N([C@@H](C)CO)C[C@H](C)[C@H](CN(C)Cc2ccc(C(F)(F)F)cc2)O3)cc1,-56.5
SMILES,Tgondii IFNg
Nc1cc(-c2cnc3ccccc3n2)c2cc[nH]c2n1,-90.3*
CCc1ccc(CNC(=O)c2c(O)c3cccnc3n(-c3cccc(OC)c3)c2=O)cc1,-14.4
COc1ccc(CN(C(=O)c2cc(C(C)C)c3nncn3n2)C2CCN(C)CC2)cc1,5.6
Cc1ccccc1-c1ccc2c(c1)O[C@@H](CN(C)C(=O)Nc1ccc(C(F)(F)F)cc1)[C@H](C)CN([C@H](C)CO)S2(=O)=O,-92.4*
CCOCC1COCCC12CCN(C(=O)c1cccnc1OC)CC2 (stereo not drawn),-66.7
CC(C)OC(=O)CSc1nnc(-c2ccc(O)cc2)n1C,5.7
Cc1ccc(CN2CCC3(CC2)CC(OCC2CC2)CO3)s1 (stereo not drawn),-11.8
O=C(NCc1cccc2ccccc12)c1ncoc1-c1cccs1,31.4
CCN1CCOCC2(CCCN(C(=O)c3c[nH]c4ccccc34)C2)C1 (stereo not drawn),-1.6
CCc1ccc(CN2CCN(c3nc(N(C)C)nc(C)c3C)CC2)nc1,5.8
CN1CCN(C(=O)c2nn(C)c3c2CCN(S(C)(=O)=O)C3)CC1,-31.9
COc1ccc(CC(=O)N2CCC3(CC2)Nc2cc(C)ccc2-n2cccc23)cc1,43.8
CC(C)NC(=O)N1CCCC2(CC(N(C)Cc3ccccn3)CO2)C1 (stereo not drawn),-3.1
Cc1ccc(S(=O)(=O)N2CCC3(CC2)NCCN=C3NCc2cccc(F)c2)cc1C,5.0
CCCc1[nH]c(=O)cc2cc(OC)c(OC)cc12,-39.8
Cn1cc(N2C(=O)CC3C2CCN3C(=O)CCC(=O)O)cn1 (stereo not drawn),146.2
Cc1cc(F)ccc1C(=O)N1C[C@@H]2COC[C@]2(COCC2CC2)C1,-5.5
COc1cccc2c1C(=O)c1c(O)c3c(c(O)c1C2=O)C[C@@](O)(C(=O)CO)C[C@@H]3OC1C[C@H](N)[C@H](O)[C@H](C)O1 (stereo partly drawn),-89.6*
O=C(Nc1ccc(-c2nc(-c3ccccc3)co2)cc1)C1CCCCC1,-39.7
COc1ccc(O)c(-c2nc3c(C(C)(C)C)cc(C(C)(C)C)c(O)c3o2)c1,-119.4*
O=C1CN(Cc2cccn2-c2ncccn2)CC(OCc2ccccn2)CN1C1CCCCC1 (stereo not drawn),3.7
Fc1cccc(CNc2c3c(nc4cc(-c5cccc(Cl)c5)nn24)CCC3)c1,-90.3*
CCCc1cc(CN(C)Cc2ccc(O)c(C)c2)[nH]n1,2.1
C[C@H](CO)N1C[C@H](C)[C@H](CN(C)C(=O)c2cnccn2)Oc2cc(C#CCC3CCCC3)ccc2S1(=O)=O,-100.1*
CC(=O)N1CCC(C(=O)NCc2ccccc2)(N(Cc2ccc(Cl)cc2)C(=O)c2ccc(C)cc2)CC1,-2.8
COc1ccc(-c2cc3c(=O)n(Cc4nc(-c5cccc(OC)c5OC)oc4C)ccn3n2)cc1OC,-9.2
COc1cc(NC(=O)c2cc(C(C)C)no2)ccc1NC(=O)CC(C)C,-7.8
Cc1nn(Cc2nc(-c3ccc(NC(=O)c4ccccc4F)cc3)oc2C)c(C)c1C,-69.5
CCC1c2ccsc2CCN1Cc1ccc2c(c1)n(C)c(=O)n2C (stereo not drawn),30.0

# Screening data (PubChem)
